Experiment [1] concerns the target T1, Muscle, skeletal receptor tyrosine-protein kinase (Homo sapiens) (UniProt O15146).
T1 sequence (whole entry): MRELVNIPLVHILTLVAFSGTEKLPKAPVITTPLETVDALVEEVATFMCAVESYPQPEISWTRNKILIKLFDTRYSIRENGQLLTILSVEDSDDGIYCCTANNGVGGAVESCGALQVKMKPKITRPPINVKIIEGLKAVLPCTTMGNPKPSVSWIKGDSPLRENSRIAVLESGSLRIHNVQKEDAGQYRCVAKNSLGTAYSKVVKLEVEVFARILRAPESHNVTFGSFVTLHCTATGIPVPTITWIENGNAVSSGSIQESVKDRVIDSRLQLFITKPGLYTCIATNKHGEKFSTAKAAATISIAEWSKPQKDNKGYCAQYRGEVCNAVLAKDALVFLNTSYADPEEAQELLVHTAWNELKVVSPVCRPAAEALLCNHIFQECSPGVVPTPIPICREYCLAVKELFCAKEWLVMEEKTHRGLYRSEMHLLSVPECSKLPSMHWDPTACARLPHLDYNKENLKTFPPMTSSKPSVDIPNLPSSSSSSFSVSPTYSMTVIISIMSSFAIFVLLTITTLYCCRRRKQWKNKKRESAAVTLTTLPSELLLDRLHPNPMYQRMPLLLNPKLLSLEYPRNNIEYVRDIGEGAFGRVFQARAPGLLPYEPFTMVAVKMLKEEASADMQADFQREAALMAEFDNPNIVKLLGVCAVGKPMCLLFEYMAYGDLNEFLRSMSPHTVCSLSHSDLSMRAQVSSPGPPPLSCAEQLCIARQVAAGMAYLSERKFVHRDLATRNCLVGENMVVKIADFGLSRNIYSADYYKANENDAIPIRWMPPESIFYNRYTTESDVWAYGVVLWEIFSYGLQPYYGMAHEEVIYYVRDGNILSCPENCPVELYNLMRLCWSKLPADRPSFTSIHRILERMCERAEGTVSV
The conditions noted are these: at 1 µM.

In experiment [2] the target is T1, Muscle, skeletal receptor tyrosine-protein kinase (Homo sapiens). Particulars: at 10 µM.
The target of experiment [3] is T2, Serine/threonine-protein kinase Nek11 (Homo sapiens) (UniProt Q8NG66).
T2 sequence (whole entry): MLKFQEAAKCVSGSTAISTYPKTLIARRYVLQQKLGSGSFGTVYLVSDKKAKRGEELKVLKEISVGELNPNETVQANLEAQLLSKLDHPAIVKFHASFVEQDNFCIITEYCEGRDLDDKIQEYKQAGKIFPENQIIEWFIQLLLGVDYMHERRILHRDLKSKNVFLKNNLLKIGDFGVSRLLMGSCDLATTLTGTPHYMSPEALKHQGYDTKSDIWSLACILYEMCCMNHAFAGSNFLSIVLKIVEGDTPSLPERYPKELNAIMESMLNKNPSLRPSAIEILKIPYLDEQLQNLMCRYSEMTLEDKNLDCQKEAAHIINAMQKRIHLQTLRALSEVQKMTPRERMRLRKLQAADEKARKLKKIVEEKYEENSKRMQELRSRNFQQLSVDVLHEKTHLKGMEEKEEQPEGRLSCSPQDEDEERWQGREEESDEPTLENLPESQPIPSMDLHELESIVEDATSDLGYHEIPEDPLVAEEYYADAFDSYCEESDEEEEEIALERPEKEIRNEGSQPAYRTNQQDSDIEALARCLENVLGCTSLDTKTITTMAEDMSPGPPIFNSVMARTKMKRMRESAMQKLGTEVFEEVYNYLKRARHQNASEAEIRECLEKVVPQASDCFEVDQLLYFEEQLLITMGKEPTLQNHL
Particulars: at 1 µM.

For experiment [4], the target named is T2, Serine/threonine-protein kinase Nek11 (Homo sapiens). The conditions noted are these: at 10 µM.
The target of experiment [5] is T3, Serine/threonine-protein kinase Nek2 (Homo sapiens) (UniProt P51955).
T3 sequence (whole entry): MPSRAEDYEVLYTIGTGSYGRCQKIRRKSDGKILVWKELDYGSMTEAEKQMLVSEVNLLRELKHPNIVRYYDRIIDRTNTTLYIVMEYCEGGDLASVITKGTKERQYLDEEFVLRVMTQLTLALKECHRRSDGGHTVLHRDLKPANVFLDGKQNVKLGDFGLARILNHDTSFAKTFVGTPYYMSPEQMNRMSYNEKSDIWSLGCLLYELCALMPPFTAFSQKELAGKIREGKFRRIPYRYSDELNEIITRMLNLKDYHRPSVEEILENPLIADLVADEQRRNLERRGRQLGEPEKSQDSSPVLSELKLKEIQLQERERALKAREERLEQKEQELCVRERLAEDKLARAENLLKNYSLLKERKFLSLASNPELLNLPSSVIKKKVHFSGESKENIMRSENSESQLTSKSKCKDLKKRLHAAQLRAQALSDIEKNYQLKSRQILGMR
The conditions noted are these: at 1 µM.

The target in experiment [6] is T3, Serine/threonine-protein kinase Nek2 (Homo sapiens). Particulars: at 10 µM.
For experiment [7], the target named is T4, Serine/threonine-protein kinase Nek3 (Homo sapiens) (UniProt P51956).
T4 sequence (whole entry): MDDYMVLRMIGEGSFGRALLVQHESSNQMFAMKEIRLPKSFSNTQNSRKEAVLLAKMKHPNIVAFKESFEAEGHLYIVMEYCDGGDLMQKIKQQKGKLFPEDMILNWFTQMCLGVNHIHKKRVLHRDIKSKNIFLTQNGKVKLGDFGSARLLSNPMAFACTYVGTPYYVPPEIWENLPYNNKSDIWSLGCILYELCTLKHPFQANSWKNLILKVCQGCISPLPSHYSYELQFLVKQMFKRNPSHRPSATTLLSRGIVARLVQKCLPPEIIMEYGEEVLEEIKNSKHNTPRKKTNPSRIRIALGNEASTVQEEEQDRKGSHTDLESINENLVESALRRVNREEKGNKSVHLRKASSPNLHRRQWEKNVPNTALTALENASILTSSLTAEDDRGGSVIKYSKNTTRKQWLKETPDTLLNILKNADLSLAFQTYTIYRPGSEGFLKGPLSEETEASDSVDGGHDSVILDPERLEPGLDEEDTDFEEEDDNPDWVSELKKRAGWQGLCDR
The conditions noted are these: at 1 µM.

Experiment [8] deals with T4, Serine/threonine-protein kinase Nek3 (Homo sapiens). The conditions noted are these: at 10 µM.
Experiment [9] has as its target Serine/threonine-protein kinase tousled-like 2 (Homo sapiens) (UniProt Q86UE8). Particulars: at 1 µM.
For experiment [10] the target is unchanged. Particulars: at 10 µM.
Experiment [11] has as its target T5, Testis-specific serine/threonine-protein kinase 1 (Homo sapiens) (UniProt Q9BXA7).
T5 sequence (whole entry): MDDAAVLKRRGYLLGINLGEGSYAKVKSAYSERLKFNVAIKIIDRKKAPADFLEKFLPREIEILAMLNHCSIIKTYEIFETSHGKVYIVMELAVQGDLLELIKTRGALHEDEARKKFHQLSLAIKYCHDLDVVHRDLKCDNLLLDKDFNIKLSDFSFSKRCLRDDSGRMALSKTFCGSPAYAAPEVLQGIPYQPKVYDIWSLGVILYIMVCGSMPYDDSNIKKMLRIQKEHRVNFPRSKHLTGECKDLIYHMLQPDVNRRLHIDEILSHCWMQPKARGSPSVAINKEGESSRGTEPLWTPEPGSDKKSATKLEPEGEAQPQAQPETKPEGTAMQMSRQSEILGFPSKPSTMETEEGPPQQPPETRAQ
The conditions noted are these: at 1 µM.

Experiment [12] has as its target T5, Testis-specific serine/threonine-protein kinase 1 (Homo sapiens). Particulars: at 10 µM.
Experiment [13] deals with T6, Testis-specific serine/threonine-protein kinase 2 (Homo sapiens) (UniProt Q96PF2).
T6 sequence (whole entry): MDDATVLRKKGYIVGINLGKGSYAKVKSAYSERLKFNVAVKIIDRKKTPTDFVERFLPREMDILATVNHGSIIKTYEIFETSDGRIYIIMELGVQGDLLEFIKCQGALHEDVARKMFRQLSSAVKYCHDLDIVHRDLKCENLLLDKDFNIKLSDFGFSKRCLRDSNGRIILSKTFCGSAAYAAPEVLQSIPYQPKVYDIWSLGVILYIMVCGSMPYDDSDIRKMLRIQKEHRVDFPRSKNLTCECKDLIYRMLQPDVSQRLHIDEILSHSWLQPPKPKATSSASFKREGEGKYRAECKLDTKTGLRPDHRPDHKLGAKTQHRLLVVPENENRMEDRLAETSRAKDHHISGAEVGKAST
Particulars: at 10 µM.

Experiment [14] deals with T7, Tyrosine-protein kinase Tec (Homo sapiens) (UniProt P42680).
T7 sequence (whole entry): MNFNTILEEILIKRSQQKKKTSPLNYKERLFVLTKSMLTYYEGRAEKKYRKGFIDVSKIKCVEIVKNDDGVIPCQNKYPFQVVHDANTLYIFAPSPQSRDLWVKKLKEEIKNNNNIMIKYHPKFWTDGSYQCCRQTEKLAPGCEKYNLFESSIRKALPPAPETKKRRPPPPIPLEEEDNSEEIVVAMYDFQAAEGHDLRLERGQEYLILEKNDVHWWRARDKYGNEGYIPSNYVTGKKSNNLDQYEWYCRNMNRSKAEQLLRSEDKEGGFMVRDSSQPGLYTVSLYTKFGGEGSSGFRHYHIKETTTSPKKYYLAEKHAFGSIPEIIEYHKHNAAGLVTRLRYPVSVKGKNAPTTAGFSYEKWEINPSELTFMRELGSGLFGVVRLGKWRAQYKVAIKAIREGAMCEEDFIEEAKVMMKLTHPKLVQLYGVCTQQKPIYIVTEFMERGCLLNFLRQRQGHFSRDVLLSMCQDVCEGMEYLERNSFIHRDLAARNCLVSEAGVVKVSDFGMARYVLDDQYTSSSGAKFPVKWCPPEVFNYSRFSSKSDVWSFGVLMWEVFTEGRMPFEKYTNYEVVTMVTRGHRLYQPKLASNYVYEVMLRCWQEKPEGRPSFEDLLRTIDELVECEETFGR
Particulars: at 1 µM.

Experiment [15] concerns the target T7, Tyrosine-protein kinase Tec (Homo sapiens). The conditions noted are these: at 10 µM.
Experiment [16] addresses Angiopoietin-1 receptor (Homo sapiens) (UniProt Q02763). The conditions noted are these: at 1 µM.
The target is the same in experiment [17]. Particulars: at 10 µM.
The target of experiment [18] is High affinity nerve growth factor receptor (Homo sapiens) (UniProt P04629). Particulars: at 1 µM.
Sequence of High affinity nerve growth factor receptor (Homo sapiens) (P04629 33-796 limits assumed): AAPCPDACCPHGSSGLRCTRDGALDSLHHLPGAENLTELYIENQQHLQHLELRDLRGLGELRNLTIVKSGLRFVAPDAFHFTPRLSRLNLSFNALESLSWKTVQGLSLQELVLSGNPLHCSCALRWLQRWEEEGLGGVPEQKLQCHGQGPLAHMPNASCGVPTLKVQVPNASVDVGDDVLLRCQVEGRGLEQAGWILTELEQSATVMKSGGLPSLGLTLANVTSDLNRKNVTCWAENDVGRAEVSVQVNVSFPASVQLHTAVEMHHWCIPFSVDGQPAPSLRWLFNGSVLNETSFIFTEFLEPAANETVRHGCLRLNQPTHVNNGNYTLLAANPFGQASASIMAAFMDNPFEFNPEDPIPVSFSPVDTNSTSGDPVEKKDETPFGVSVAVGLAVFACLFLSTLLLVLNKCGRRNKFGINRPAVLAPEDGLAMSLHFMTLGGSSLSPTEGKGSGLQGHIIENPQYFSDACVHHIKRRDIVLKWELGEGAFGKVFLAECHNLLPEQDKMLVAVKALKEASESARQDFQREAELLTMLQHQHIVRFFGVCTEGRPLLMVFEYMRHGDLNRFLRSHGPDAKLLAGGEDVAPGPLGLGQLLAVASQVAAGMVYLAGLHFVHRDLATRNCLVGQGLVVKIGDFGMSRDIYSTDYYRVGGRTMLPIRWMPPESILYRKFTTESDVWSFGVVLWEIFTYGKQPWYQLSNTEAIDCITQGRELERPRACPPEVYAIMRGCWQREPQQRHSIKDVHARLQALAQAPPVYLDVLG
Experiment [19] shares this target. Particulars: at 10 µM.
Experiment [20] has as its target BDNF/NT-3 growth factors receptor (Homo sapiens) (UniProt Q16620). Particulars: at 1 µM.

Sequence of BDNF/NT-3 growth factors receptor (Homo sapiens) (Q16620 32-822 limits assumed): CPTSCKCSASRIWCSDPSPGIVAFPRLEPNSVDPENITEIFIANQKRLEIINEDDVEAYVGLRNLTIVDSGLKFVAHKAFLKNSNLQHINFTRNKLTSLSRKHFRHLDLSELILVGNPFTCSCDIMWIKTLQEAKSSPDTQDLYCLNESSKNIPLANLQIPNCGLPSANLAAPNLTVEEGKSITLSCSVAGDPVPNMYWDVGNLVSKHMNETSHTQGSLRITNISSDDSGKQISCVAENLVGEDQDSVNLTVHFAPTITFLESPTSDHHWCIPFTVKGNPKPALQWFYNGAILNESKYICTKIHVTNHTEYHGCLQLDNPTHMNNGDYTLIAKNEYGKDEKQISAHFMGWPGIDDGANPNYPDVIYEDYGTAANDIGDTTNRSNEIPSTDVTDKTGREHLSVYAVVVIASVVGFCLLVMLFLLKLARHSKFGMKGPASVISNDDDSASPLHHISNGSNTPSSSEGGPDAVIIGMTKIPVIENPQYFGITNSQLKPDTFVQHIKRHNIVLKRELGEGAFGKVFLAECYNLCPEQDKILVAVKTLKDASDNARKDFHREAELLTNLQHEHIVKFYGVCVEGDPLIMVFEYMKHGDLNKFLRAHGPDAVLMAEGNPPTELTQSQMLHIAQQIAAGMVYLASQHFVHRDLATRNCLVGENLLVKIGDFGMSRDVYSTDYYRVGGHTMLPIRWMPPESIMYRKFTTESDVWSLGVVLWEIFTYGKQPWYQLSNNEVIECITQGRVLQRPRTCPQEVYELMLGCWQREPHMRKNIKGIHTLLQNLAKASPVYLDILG
Sequence of Angiopoietin-1 receptor (Homo sapiens) (Q02763 whole entry): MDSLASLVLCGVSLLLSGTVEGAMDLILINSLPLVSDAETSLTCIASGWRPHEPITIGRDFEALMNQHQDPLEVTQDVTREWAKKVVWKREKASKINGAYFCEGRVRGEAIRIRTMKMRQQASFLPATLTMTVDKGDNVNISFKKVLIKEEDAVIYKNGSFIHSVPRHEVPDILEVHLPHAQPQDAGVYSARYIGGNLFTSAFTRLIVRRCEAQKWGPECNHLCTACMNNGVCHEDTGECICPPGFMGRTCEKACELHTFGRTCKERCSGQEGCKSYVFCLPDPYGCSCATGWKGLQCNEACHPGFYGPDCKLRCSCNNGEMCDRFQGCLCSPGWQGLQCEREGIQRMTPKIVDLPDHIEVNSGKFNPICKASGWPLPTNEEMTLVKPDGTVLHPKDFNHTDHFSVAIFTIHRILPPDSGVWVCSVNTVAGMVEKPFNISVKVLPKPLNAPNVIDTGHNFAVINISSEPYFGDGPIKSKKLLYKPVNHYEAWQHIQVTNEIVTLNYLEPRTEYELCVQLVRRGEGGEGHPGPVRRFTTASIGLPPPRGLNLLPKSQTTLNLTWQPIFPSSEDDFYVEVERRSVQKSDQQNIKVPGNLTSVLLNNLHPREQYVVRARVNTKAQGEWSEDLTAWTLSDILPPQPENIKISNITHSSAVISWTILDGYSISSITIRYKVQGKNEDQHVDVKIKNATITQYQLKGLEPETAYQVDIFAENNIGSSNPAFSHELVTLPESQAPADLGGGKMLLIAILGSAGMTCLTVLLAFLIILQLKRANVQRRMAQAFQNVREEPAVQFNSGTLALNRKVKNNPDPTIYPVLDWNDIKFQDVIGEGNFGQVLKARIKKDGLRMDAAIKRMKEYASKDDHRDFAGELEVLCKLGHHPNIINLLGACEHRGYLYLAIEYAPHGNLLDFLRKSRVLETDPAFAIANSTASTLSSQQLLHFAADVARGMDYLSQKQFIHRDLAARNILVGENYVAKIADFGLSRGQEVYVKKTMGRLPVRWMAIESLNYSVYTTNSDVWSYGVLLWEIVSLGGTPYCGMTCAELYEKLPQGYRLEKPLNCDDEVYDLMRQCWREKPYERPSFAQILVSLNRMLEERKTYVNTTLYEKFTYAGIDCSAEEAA
Sequence of Serine/threonine-protein kinase tousled-like 2 (Homo sapiens) (Q86UE8 whole entry, looked up): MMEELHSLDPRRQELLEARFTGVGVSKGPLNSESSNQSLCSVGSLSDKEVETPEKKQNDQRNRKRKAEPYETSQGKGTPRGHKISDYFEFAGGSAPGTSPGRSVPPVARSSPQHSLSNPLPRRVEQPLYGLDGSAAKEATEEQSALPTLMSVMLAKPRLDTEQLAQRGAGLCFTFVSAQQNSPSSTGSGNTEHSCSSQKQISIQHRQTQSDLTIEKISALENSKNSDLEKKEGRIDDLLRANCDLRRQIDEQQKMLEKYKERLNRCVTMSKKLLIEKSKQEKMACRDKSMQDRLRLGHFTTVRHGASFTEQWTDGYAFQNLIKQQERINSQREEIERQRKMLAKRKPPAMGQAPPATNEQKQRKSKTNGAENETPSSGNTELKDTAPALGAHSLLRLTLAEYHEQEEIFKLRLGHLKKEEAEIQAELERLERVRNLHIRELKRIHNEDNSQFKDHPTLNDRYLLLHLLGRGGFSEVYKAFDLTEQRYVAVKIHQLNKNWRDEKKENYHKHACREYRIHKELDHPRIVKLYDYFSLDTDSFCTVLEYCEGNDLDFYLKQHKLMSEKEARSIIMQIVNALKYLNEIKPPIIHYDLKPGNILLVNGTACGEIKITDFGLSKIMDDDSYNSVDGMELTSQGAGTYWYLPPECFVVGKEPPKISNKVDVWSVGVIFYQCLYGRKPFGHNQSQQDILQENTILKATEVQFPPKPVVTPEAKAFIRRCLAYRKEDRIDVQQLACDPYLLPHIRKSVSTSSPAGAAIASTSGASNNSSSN

For the compound `O=Nc1c(-c2c(O)[nH]c3ccccc23)[nH]c2ccccc12`, the residual activity in experiment [1] was 58%; in experiment [2], 5%; in experiment [3], 70%; in [4], 18%; in experiment [5], 93%; in [6], 83%. Besides, the residual activity in experiment [7] came out at 86%; in [8], 94%; in experiment [9], 60%; in experiment [10] it was 14%; in experiment [11], 78%; in [12], 53%. The residual activity in [13] is 78%; in experiment [14], 64%; in experiment [15], 22%; in experiment [16] it was 103%; in [17], 41%; in [18] it was 0%. For the same compound, the residual activity in experiment [19] and in experiment [20] was 0% each time.

Consider `O=C1NC(=O)/C(=C/c2ccc3c(c2)OC(F)(F)O3)S1`, for which the residual activity in experiment [1] is 110%; in experiment [2] it was 89%; in [3], 80%; in experiment [4] it was 82%; in experiment [5] it was 97%; in experiment [6] it was 94%. Besides, the residual activity is 117% in [7]; 88% in experiment [8]; 112% in experiment [9]; 97% in experiment [10]; 99% in experiment [11]; 91% in [12]. The residual activity was 97% in [13]; 83% in [14]; 80% in experiment [15]; 94% in [16]; 85% in [17]; 86% in experiment [18]. For the same compound, the residual activity stood at 60% in experiment [19] and 44% in [20].

For `COc1cccc(-c2cc(=O)c3ccccc3o2)c1N`, the residual activity amounted to 104% in experiment [1]; 97% in [2]; 64% in experiment [3]; 78% in experiment [4]; 98% in [5]; 102% in experiment [6]. For the same compound, the residual activity in [7] is 93%; in experiment [8], 101%; in experiment [9] it was 98%; in [10], 101%; in [11], 103%; in experiment [12], 89%. The residual activity was found to be 86% in experiment [13]; 87% in experiment [14]; 91% in [15]; 108% in [16]; 106% in experiment [17]; 99% in experiment [18]. In addition, the residual activity in experiment [19] is 92%; in [20], 105%.

Take `COc1ccc(OC)c2c(=S)c3ccccc3[nH]c12`: the residual activity came to 89% in [1]; 85% in experiment [2]; 70% in experiment [3]; 54% in experiment [4]; 98% in [5]; 95% in experiment [6]. The residual activity in experiment [7] was 74%; in experiment [8], 91%; in experiment [9], 84%; in experiment [10], 87%; in [11], 90%; in experiment [12] it was 94%. Further, the residual activity was 90% in [13]; 92% in experiment [14]; 84% in experiment [15]; 94% in experiment [16]; 94% in experiment [17]; 78% in experiment [18]. For the same compound, the residual activity in [19] amounted to 57%; in [20], 88%.

For the origin of these results see ChEMBL document CHEMBL2218924, “A broad activity screen in support of a chemogenomic map for kinase signalling research and drug discovery” (Biochem J, 2013).
